MLL CXXC-DNA inh: qHTS Fluorescence Polarization Assay for Inhibitors of MLL CXXC domain - DNA interaction; Potency, µM (series often up to 115 µM), for inactives: at the highest dose activity change, negative = inhibition, actives largely listed as inhibitors; 290,000 tested, 0.037% active; Histone-lysine N-methyltransferase 2A (Homo sapiens), Q03164; MLL-CXXC / FITC-HOXA9 DNA fluorescence polarization; active means well fitted inhibition curve with a large enough effect in the polarisation, with a control signal flat, not every such curve was filed as active; inconclusive means small, poorly fitted or top-dose-only effect, or effect the other way, or a change in a side signal; inactive means no such curve, though single readings can be large or run the other way; the % refers to the polarisation; further: potency means the concentration at half of the fitted maximal effect
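Steps: dispense CXXC domain solution (7 uM) → pin compounds or unlabeled HOX-A9 DNA control → 5 min ambient → add FLSN-HOX-A9 solution (50 nM) → spin → 30 min ambient → fluorescence polarization. Tris pH 7.5/NaCl/DTT/BSA buffer.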
ASM inhibitor: Inhibitors of Secretory Acid Sphingomyelinase (S-ASM): qHTS; Potency, µM (series often up to 57.5 µM), inactives show at the highest dose activity change, negative = inhibition, actives largely listed as inhibitors; placental ASM, HMU-PC fluorogenic substrate, 60 min; 340,000 tested, 0.006% active; further: potency means the concentration at half of the fitted maximal effect
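Fluorogenic HMU-PC substrate (9 uM final) is turned over by placental ASM in 60 min at 37 C after a 10 min compound preincubation. Reaction ended by alkaline stop (pH 10), with fluorescence read at 386/447 nm.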
Menin-MLL TR inh: qHTS Assay for Inhibitors Targeting the Menin-MLL Interaction in MLL Related Leukemias: Competition With Texas Red Labeled MLL-derived Mutant Peptide | O00255 | 270,000 tested, 0.23% active | Potency, µM (doses to about 61.6 µM), for inactives: top-dose FP activity change, negative = inhibition, usual class: inhibitors | Menin + Texas Red MLL mutant peptide, fluorescence polarization; active means well fitted inhibition curve with a large enough effect in the polarisation, with a control signal flat, not every such curve was filed as active; inconclusive means small, poorly fitted or top-dose-only effect, or effect the other way, or a change in a side signal; inactive means no such curve, though single readings can be large or run the other way; the % refers to the polarisation; further: potency means the concentration at half of the fitted maximal effect; % of control where 0% means no effect
Target sequence (O00255 whole entry, looked up): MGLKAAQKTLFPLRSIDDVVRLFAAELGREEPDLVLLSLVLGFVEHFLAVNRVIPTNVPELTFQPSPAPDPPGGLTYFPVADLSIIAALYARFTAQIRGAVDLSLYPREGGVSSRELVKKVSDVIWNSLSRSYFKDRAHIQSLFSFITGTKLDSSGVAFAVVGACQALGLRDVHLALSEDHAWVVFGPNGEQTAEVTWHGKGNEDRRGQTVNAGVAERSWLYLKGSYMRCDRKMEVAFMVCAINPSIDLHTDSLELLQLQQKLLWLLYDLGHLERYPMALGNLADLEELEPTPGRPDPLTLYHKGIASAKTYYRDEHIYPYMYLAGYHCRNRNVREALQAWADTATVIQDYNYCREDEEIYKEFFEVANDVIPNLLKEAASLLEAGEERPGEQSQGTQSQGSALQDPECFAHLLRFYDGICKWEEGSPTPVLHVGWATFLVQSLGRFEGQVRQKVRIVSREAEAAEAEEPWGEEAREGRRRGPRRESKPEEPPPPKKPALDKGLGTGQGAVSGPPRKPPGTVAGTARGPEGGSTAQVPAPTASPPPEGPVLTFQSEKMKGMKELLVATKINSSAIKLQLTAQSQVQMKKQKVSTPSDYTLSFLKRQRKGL
Menin MLL FP FL: qHTS Assay for Inhibitors Targeting the Menin-MLL Interaction in MLL Related Leukemias: Competition With Fluorescein Labeled MLL-derived Peptide; Fluorescence polarization, fluorescein-MLL peptide displacement from menin; AID 1766, 2009; FP activity change, % at 61.4 µM; 290,000 tested, under 10 active; active means well fitted curve in the direction sought with a large enough effect in the polarisation, not every such curve was filed as active; inconclusive means small, poorly fitted or top-dose-only effect, or effect the other way, or a change in a side signal; inactive means no such curve, though single readings can be large or run the other way; the % refers to the polarisation; further: % of control where 0% means no effect
GALK inhibitor: qHTS Assay for Inhibitors of Human Galactokinase (GALK); P51570; Purified GALK, Kinase-Glo residual ATP luminescence; Potency, µM (doses to about 57.5 µM), for the others: top-dose activity change, negative = inhibition, most hits filed as inhibitors; 270,000 tested, 0.007% active; further: potency means the concentration at half of the fitted maximal effect; on the % scale 0 is the no-effect control and ±100 the full control effect
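Galactose (100 uM) and ATP (35 uM) were turned over by 5 nM GALK for 1 h at RT. Kinase-Glo Plus then converted the remaining ATP into a luminescent signal.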
Starred values were filed as active, the others as inactive; i = inactive; ? = inconclusive; . = not tested or not shown; ! = a repeat was not active; [ ] = dose if it differs, or a comment. This is one part of a sample in which hits are shown more often than they occur. Unless noted, the call rests on the fitted dose curve; in most records, active means well fitted curve in the direction sought with a large enough effect; inconclusive means small, poorly fitted or top-dose-only effect, or another doubt; inactive means no such curve, though single readings can be large; an effect the other way counts as inactive or inconclusive.

SMILES | MLL CXXC-DNA inh | ASM inhibitor | Menin-MLL TR inh | Menin MLL FP FL | GALK inhibitor
Cc1ccc(-c2nc(Nc3cccc(O)c3)c3ccccc3n2)cc1 | 1.3% | -14.9% | ? | 1.9 | -3.7%
C=CCC(C)(O)C#Cc1ccccc1 (stereo not given) | . | . | 0.9% | -3.5 | .
COc1ccc(-c2cc(=O)c3ccc(O)cc3o2)cc1 | . | 47.5% | 22.4µM*! | 2.8 | .
COc1ccc2nc(NC(=O)C3CCN(S(=O)(=O)c4cccs4)CC3)sc2c1 | 15.5% | ? | . | -0.2 | -0.6%
CCCC[C@]12Cc3cc(OC)c(OC)cc3C(O1)C1=C(O2)C(=O)c2ccccc2C1=O | -14.8%[23 µM] | . | 12.5%[11.7 µM] | 11.7[11.7 µM] | .
CN(C)Cc1ccccc1-c1cc(NCc2ccccc2)ncn1 | . | . | -17.1% | 1.1 | .
O=C(NCCO)Nc1ccc2nc(-c3ccco3)c(-c3ccco3)nc2c1 | 35.5µM* | . | ? | ? | 1.9%
CC1=NN(c2cccc(F)c2)C(=O)/C1=C/c1ccc(N(C)C)cc1 | ? | -2.1% | 22.4µM* | -14.1 | -1.8%
CCOC(=O)C1=C(CSc2nc(-c3ccccc3)ccc2C#N)OC(N)=C(C#N)C1c1ccc(OC)cc1 (stereo not given) | 39.8% | 13.8% | 14.1µM* | ? | .
COc1ccc2nc(NC(=O)C3CCCN(S(=O)(=O)c4cccs4)C3)sc2c1 (stereo not given) | 27.4% | -14.2% | 22.4µM* | -2.8 | -1.6%
CC1=C(C(=O)Nc2ccccc2)C(c2ccc(Cl)cc2)n2c(s/c(=C/c3cccc(OCC(=O)O)c3)c2=O)=N1 (stereo not given) | -18.2% | 25.1µM* | ? | 26.6 | -7.8%
O=C(N/N=C\c1cn(-c2ccccc2)nc1-c1ccccc1)c1ccc(Br)o1 | 21.5% | -10.1% | 31.6µM* | -0.8 | 2.6%
COc1ccc(-n2nc3cc(C)c(NC(=S)NC(=O)c4ccccc4C)cc3n2)cc1 | 2.7% | 29.5% | 22.4µM* | 2.4 | -0.4%
C#CCn1c(=O)c2c(nc(/C=C/c3cccc(OC)c3)n2C)n(CCCOP(=O)(O)O)c1=O | . | . | -5.5% | -4.5 | .
NS(=O)(=O)c1cccc(NS(=O)(=O)c2ccc(/C=C/C(=O)OCC(=O)c3ccc(Br)cc3)cc2)c1 | -12.7% | -9.4% | 28.2µM* | 0.2 | -12.1%
COC(=O)c1oc2ccc(Br)cc2c1NC(=O)c1ccccc1 | 0.7% | -0.8% | 28.2µM* | 4.4 | -1.3%
C/C=C\C1=C(CO)C(=O)[C@@H]2OC2C1=O (stereo not given in full) | . | . | -7.4%[11.7 µM] | 6.4[11.7 µM] | .
CNC1C(OC2C(O[C@@H]3C(O)C(O)[C@@H](N=C(N)N)C(O)C3N=C(N)N)OC(C)[C@@]2(O)CO)OC(CO)C(O)C1O (stereo not given in full) | -1.5% | . | 1.9% | 3.3 | .
COCCn1c(=O)cnc2cnc(N3CCN(C)CC3)nc21 | . | . | 35.5µM* | -25.3 | .
COc1ccc(N2CCN(C(=O)c3cc4cc(Cl)ccc4[nH]3)CC2)cc1 | -14.2% | -24.5% | 31.6µM* | -1.6 | -1.8%
CC(C)CCNC(=O)C(CC(C)C)NC(=O)C1OC1C(=O)O (stereo not given) | . | . | -11.7% | 2.1 | .
COC(=O)c1ccc(CNC(=O)c2ccc(COc3ccccc3)cc2)cc1 | 19.4% | -0.9% | 28.2µM* | -27.9 | 0.0%
CCOC(=O)NNc1ccc2nonc2c1[N+](=O)[O-] | 39.8µM* | -16.2% | . | -1.6 | -0.9%
CC(=O)N1CCN(c2ccc(NCc3cccs3)cc2)CC1 | 0.0% | 1.2% | 28.2µM* | 0.0 | -0.8%
COc1cccc(-c2ccc3ncnc(N4CCNCC4)c3c2)c1 | . | . | -9.0% | -0.4 | .
SMILES | MLL CXXC-DNA inh | ASM inhibitor | Menin-MLL TR inh | Menin MLL FP FL | GALK inhibitor
COc1cc(C(=O)N(Cc2cccnc2)Cc2cc3cc4c(cc3[nH]c2=O)OCCO4)cc(OC)c1OC | 13.5% | 75.7% | 17.8µM* | -0.7 | 3.5%
COc1ccc(-c2nn(-c3ccccc3)cc2/C=N/NC(=O)c2cccc(S(=O)(=O)Nc3ccccc3Cl)c2)cc1 | 5.7% | -2.8% | 15.8µM* | -3.2 | 0.0%
COc1ccc(/C=C2/C(=O)N(c3cccc(F)c3)N=C2C)c(OC)c1 | ? | -7.9% | ? | -3.2 | 2.6%
O=S(=O)(Nc1ccc(-c2nc3cccnc3s2)cc1)c1cccs1 | 14.4% | i | 22.4µM* | 3.2 | 0.4%
COc1cc(O)c2c(c1)oc(=O)c1c3cc(O)c(O)cc3oc21 | . | . | ? | 0.1 | .
CCc1ccc(Nc2ccc3nonc3c2[N+](=O)[O-])cc1 | . | -7.7% | . | . | .
COCCc1ccc(OC[C@H](O)CNC(C)C)cc1 | -2.7% | . | 23.3%[24.8 µM] | -1.4[24.8 µM] | .
N#CCCn1c(=O)c(CCc2ccccc2)nc2cnc(N3CCOCC3)nc21 | . | . | 39.8µM* | ? | .
CCOC(=O)c1c(C)oc2c1c(C=NCc1ccccn1)c(O)c1ccccc12 | -12.9% | -12.2% | 3.55µM* | ? | -3.5%
C=C(C)C(O)/C=C/C=C/c1ccccc1 (stereo not given) | . | . | 12.1%[11.7 µM] | -0.2[11.7 µM] | .
Oc1cccc(Nc2c3ccccc3nc3ccccc23)c1 | 2.9% | i | 31.6µM* | -28.2 | -2.0%
C/C(=N\NC(=O)c1ccc(Cl)c(Cl)c1)c1ccc(Br)s1 | 5.3% | 5.8% | 11.2µM* | 2.2 | -0.5%
COc1ccc(-c2nn(-c3ccccc3)cc2/C=N/NS(=O)(=O)c2ccccc2)cc1 | 6.8% | -4.6% | ? | 1.3 | 1.9%
CCN1C(C)=C(C)S/C1=C1\SC(=S)N(NC(C)=O)C1=O | 15.4% | 1.3% | 2.0% | 3.2 | -0.3%
CCN1/C(=C/c2sc(-c3ccccc3C)c[n+]2C)Sc2ccccc21 | 0.5% | -1.7% | 25.1µM* | -1.6 | -0.7%
COc1ccc(C(=O)Nc2ccc(NC(=O)c3cccs3)c(OC)c2)cc1Cl | 1.1% | 45.4% | ? | 0.4 | -2.0%
Cc1snc(S(=O)(=O)/C(C#N)=N/Nc2cccc(C(F)(F)F)c2)c1C#N | -3.7% | ? | ? | -3.4 | 28.2µM*
Cc1ccc(-c2nc3ccccc3s2)cc1NC(=S)NC(=O)c1cccc2ccccc12 | 4.6% | -0.3% | 11.2µM* | . | -1.8%
O=C(CNCC1CCCO1)Nc1ccc(N2CCCCCC2)cc1 (stereo not given) | 8.4% | 4.0% | 14.1µM* | 1.8 | -0.3%
O=C1C=CC(=O)C2=C1C1c3ccccc3C2c2ccccc21 | . | . | ? | -3.5 | .
COc1ccc2oc(-c3ccccc3)c(OC)c(=O)c2c1 | . | . | -8.4%[24.8 µM] | -6.1 | .
CCOc1ccc(C2C(C(=O)Nc3ccccc3)=C(C)N=c3s/c(=C/c4cccc(OCC(=O)O)c4)c(=O)n32)cc1 (stereo not given) | -11.4% | ? | ? | 25.3 | -1.8%
CCN1CCN(CCCNC(=O)c2cc3cc4ccc(OC)cc4nc3o2)CC1 | -11.6% | 447.4% | ? | -0.3 | -3.3%

Assay outcomes as filed in PubChem BioAssay.
